According to PubChem BioAssay:
The source made the active and inactive calls.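 Rule for the calls, unless noted: active = inhibition above 20% together with a positive visual image hit; inconclusive = visual image hit but inhibition not above 20%; inactive = no visual image hit.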

Experiments:
[1] = inhibitors of TNFa-induced NFkB p65 translocation, primary screen, imaging, HUVEC, MLSMR starter and 10KST1 sets (AID 438); details: HUVEC TNFa-induced p65 nuclear translocation; cell count: measured here: nuclei count (cytotoxicity indicator), at 2.08 µM; inhibition: at 2 µM, stronger effect = higher value, 0% TNFa-plus-vehicle, 100% no-TNFa wells;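 note: compound added about 3h40 before a 20 min TNFalpha stimulation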;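 for inhibition: signal is the nuclear over cytoplasmic p65 intensity ratio per well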
[2] = inhibitors of mutant huntingtin aggregation, primary screen, imaging, exon1htt(103Q)mCFP cells, high-content imaging (AID 483;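 active = visual image review flags a hit and inhibition of aggregation exceeds 20%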;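 note: compound exposure lasted 3 days before fixation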;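 for nuclei count: percent of the per-plate median nuclei count of sample wells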); details: exon1htt(103Q)mCFP cell line, aggregate imaging, at 2 µM; inhibition of aggregation: stronger effect = higher value; nuclei count: measured here: cell count, toxicity
[3] = inhibitors of E-selectin induction by TNFa, primary screen, imaging, HUVEC, immunofluorescence, MLSMR starter and 10KST1 sets (AID 487;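 active = visually confirmed hit in the image check and inhibition above 20%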;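 for inhibition: signal is fraction of cell area covered by stained E-selectin grains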;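 for nuclei count: 100% = median nuclei count of all wells on the same plate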); details: HUVEC TNFalpha-induced E-selectin immunofluorescence imaging, at 2 µM; inhibition: stronger effect = higher value; nuclei count: measured here: cell number, toxicity
[4] = molecular target: Voltage-gated potassium channel subunit beta-2 (Rattus norvegicus) (UniProt P62483); assay: KvBeta enzyme negative modulators, primary screen, biochemical, NADPH fluorescence (AID 622;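 active = fluorescence slope higher than the sample average by over 3 SD, cut at about -0.22 in these data, passing the limit was not always enough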;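 note: slope of raw intensity against log time taken from 70 to 1610 s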); details: recombinant KvBeta, 4-cyanobenzaldehyde reduction, at 10 µM, stronger effect = higher value
[5] = molecular target: Voltage-gated potassium channel subunit beta-2 (Rattus norvegicus) (UniProt P62483); assay: KvBeta positive modulators, primary screen, biochemical, NADPH fluorescence (AID 623;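 active = NADPH fluorescence slope more negative than the mean of all samples by about 3 SD, 99.7% confidence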;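 note: fluorescence intensity change per second fitted from 20 to 320 s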); details: Recombinant KvBeta, NADPH fluorescence decrease slope, 10 min; at 10 µM; stronger effect = lower value
[6] = molecular target: Alpha-2C adrenergic receptor (Homo sapiens) (UniProt P18825); assay: modulators of alpha2C/GIRK thallium flux, primary screen, cell-based, HEK293 alpha2C/GIRK1/2 (AID 624;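 active = fluorescence slope after compound addition differing from the mean of all screened samples at 99.7% confidence, in either direction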;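 note: slope of fluorescence ratio to pre-addition baseline per second over 15 to 24 s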); details: thallium flux BTC fluorescence, at 10 µM, actives lie on both sides
[7] = inhibitors of Sendai virus-induced IRF3 signaling, primary screen, TLR/RLR signaling modifier project, cell-based, Sendai virus stimulus, luciferase, 10K MLSCN set (AID 602276;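 active = inhibition at or above 50% at 10 µM; inactive = inhibition below 50%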;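 note: firefly luciferase from ISG56 promoter only with Renilla not read in this screen; 0% = Sendai virus plus DMSO and 100% = medium plus DMSO without virus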); details: HEK293 RL24 IRF3 luciferase reporter, at 10 µM, stronger effect = higher value
[8] = inhibitors of poly I:C-induced TLR3 signaling, primary screen, cell-based, poly I:C stimulus, luciferase, 10K MLSCN set (AID 602277;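 active = inhibition of the reporter signal at or above 50%; inactive = inhibition below 50%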); details: HEK293-TLR3 RL24 IRF3 luciferase reporter, at 10 µM, stronger effect = higher value

Chain of Alpha-2C adrenergic receptor (Homo sapiens) (P18825 whole entry, looked up): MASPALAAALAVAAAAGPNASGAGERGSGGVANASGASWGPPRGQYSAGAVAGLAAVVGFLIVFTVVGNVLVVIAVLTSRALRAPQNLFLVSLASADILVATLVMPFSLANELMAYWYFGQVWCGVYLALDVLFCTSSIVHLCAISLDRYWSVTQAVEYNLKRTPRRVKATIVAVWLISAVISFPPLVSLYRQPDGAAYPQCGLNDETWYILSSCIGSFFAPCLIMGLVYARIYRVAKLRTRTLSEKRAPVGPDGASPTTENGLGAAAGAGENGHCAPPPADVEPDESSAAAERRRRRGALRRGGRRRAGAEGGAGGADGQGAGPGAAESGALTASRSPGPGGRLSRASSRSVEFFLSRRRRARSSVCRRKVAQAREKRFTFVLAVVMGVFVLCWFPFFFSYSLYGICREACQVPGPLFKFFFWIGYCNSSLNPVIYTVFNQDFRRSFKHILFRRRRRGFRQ
Chain of Voltage-gated potassium channel subunit beta-2 (Rattus norvegicus) (P62483 whole entry, looked up): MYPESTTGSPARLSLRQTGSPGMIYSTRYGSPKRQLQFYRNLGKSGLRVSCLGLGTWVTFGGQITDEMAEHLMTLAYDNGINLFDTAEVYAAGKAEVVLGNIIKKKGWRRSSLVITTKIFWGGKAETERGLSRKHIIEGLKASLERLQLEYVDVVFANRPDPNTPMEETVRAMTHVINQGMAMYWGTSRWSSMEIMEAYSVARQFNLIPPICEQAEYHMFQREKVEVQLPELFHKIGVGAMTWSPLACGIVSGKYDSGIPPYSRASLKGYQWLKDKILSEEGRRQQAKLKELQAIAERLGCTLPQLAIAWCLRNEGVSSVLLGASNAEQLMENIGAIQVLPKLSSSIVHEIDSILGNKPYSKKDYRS

SMILES	cell count [1]	inhibition [1]	inhibition of aggregation [2]	nuclei count [2] [%]	inhibition [3]	nuclei count [3] [%]	fluorescence slope [4]	NADPH fluorescence slope [5]	slope [6]	inhibition [7]	inhibition [8]
COc1ccc(C2CC(C(F)(F)F)n3ncc(C(=O)NCc4cccnc4)c3N2)cc1OC (stereo not drawn)	313	0.3% (inactive)	8.9% (inactive)	57.1	8% (inactive)	91.9	-0.388 (inactive)	-3.2e-05 (inactive)	0.00287 (inactive)	5.88% (inactive)	20.9% (inactive)
CN(Cc1ccccc1)c1nc2c(c(=O)[nH]c(=O)n2C)n1Cc1ccccc1Cl	364	-1% (inactive)	-1.2% (inactive)	108	-18.5% (inactive)	102	-0.6 (inactive)	-2.7e-05 (inactive)	0.00484 (inactive)	16% (inactive)	23.3% (inactive)
COc1ccc(C2C3=C(CCCC3=O)Nc3nc(SCc4ccccc4)nn32)cc1OC (stereo not drawn)	665	-12.9% (inactive)	9.2% (inactive)	91.2	32.2% (inactive)	105	-0.335 (inactive)	-6.9e-05 (inactive)	0.00626 (inactive)	6.77% (inactive)	14.4% (inactive)
C=CCc1ccccc1OCCCCN1CCCC1	750	-8% (inactive)	9.9% (inactive)	87.9	-10.4% (inactive)	114	-0.497 (inactive)	-3.1e-05 (inactive)	0.00605 (inactive)	-11.7% (inactive)	19.4% (inactive)
CC/C(O)=C(/C#N)c1nnc2n1CCCCC2	446	3.6% (inactive)	-9.6% (inactive)	115	47.8% (inactive)	86.1	-0.608 (inactive)	-2e-05 (inactive)	0.00604 (inactive)	7.71% (inactive)	11.5% (inactive)
c1ccc2c(c1)c1c3n2CCNC3CCC1 (stereo not drawn)	663	-11.5% (inactive)	-9.5% (inactive)	103	-119% (inactive)	102	-0.364 (inactive)	-2e-05 (inactive)	0.00436 (inactive)	15.3% (inactive)	14% (inactive)
Cc1noc(C)c1C(=O)Nc1ccc(Cl)cc1C(F)(F)F	327	-13.5% (inactive)	1.7% (inactive)	99.5	-6% (inactive)	102	-0.625 (inactive)	-1e-05 (inactive)	0.0031 (inactive)	17.2% (inactive)	18% (inactive)
Cc1nc2ccc(C(=O)c3ccccc3)cc2[nH]1	411	7.2% (inactive)	18.6% (inactive)	69.6	-8.7% (inactive)	105	-0.389 (inactive)	2.4e-05 (inactive)	0.00371 (inactive)	-30.7% (inactive)	-56.7% (inactive)
CC(=O)Nc1ccc(S(=O)(=O)N2CCC(NC(C)=O)(c3cccc(F)c3)CC2)cc1	682	-5.8% (inactive)	-25.6% (inactive)	130	-10.1% (inactive)	109	-0.494 (inactive)	-4.3e-05 (inactive)	0.0062 (inactive)	8.44% (inactive)	28.9% (inactive)
O=C(NCc1ccco1)c1ccccc1Nc1ccc(F)cc1	575	-7.2% (inactive)	47.6% (active)	67.1	-30.4% (inactive)	103	-0.308 (inactive)	-5e-05 (inactive)	0.00433 (inactive)	5.52% (inactive)	-2.76% (inactive)
COC(=O)c1nnn(-c2ccccc2)c1N	314	10.6% (inactive)	19% (inactive)	92	-13.3% (inactive)	117	-0.506 (inactive)	-2.7e-05 (inactive)	0.00571 (inactive)	6.82% (inactive)	11.8% (inactive)
COc1cccc(OCc2nc3ccccc3[nH]2)c1	596	-4.8% (inactive)	3.2% (inactive)	102	-75.3% (inactive)	114	-0.57 (inactive)	-9.8e-06 (inactive)	0.0079 (inactive)	-67.8% (inactive)	-190% (inactive)
CCOC(=O)c1[nH]c(C)c(C(=O)NC)c1C	627	-1.3% (inactive)	0.2% (inactive)	105	-37.7% (inactive)	103	-0.563 (inactive)	-1.3e-05 (inactive)	0.00529 (inactive)	9.49% (inactive)	27.6% (inactive)
CCOc1ccc(NC(=O)Cn2nnc(-c3ccccc3F)n2)cc1	513	-2.7% (inactive)	19% (inactive)	88.3	-32.4% (inactive)	103	-0.539 (inactive)	2.1e-05 (inactive)	0.00657 (inactive)	9.14% (inactive)	12.8% (inactive)
O=C(NCC(c1cccnc1)N1CCOCC1)c1cccs1 (stereo not drawn)	357	9.8% (inactive)	-3.5% (inactive)	97.5	-81% (inactive)	123	-0.414 (inactive)	-1.2e-05 (inactive)	0.00412 (inactive)	5.49% (inactive)	10.9% (inactive)
Cc1ccc(NC(=O)CCN2CCc3ccccc3C2)cc1	820	-9.6% (inactive)	-13.1% (inactive)	86.9	-44.8% (inactive)	113	-0.463 (inactive)	-0.000317 (inactive)	0.00467 (inactive)	5.12% (inactive)	24.7% (inactive)
O=c1c2ccccc2c(/C=N/n2cnnc2)c(O)n1-c1ccccc1	408	-1.9% (inactive)	-43% (inactive)	58.6	-12.2% (inactive)	101	-0.102 (active)	-7.7e-05 (inactive)	0.00664 (inactive)	-3.33% (inactive)	6.58% (inactive)
O=C(Nc1cccnc1)c1ccc2c(c1)OCO2	696	-16.9% (inactive)	19.5% (inactive)	80.6	-9.7% (inactive)	110	-0.515 (inactive)	-3.5e-05 (inactive)	0.00618 (inactive)	-19.3% (inactive)	-49.8% (inactive)
CCOc1ccc2c(c1)c1nnc(SCC(=O)N3CCC(C)CC3)nc1n2C	432	-0.2% (inactive)	0.1% (inactive)	99.9	-30.2% (inactive)	114	-0.326 (inactive)	-5.2e-05 (inactive)	0.00371 (inactive)	-10.6% (inactive)	-29.5% (inactive)
Cc1[nH]nc2c1C(=O)CC(C)(C)C2	416	-4.9% (inactive)	-16.7% (inactive)	118	-24.4% (inactive)	117	-0.347 (inactive)	-1.7e-05 (inactive)	0.0065 (inactive)	-3.34% (inactive)	17.1% (inactive)
C=CCn1c(C)cc(C(=O)CSc2nc3ccccc3o2)c1C	615	-8.9% (inactive)	-16.3% (inactive)	105	-58.1% (inactive)	104	-0.595 (inactive)	-5.9e-05 (inactive)	0.00586 (inactive)	-26.5% (inactive)	-136% (inactive)
CCOCCCNC(=O)C1CC(=O)N(C2CCCC2)C1 (stereo not drawn)	536	-6.8% (inactive)	1.5% (inactive)	103	11.6% (inactive)	118	-0.495 (inactive)	-1.6e-05 (inactive)	0.00627 (inactive)	15.9% (inactive)	18.9% (inactive)
CCc1nnc(NC(=O)C2Cc3ccccc3CN2S(=O)(=O)c2cccs2)s1 (stereo not drawn)	521	-10.2% (inactive)	-27.6% (inactive)	116	-57.1% (inactive)	117	-0.482 (inactive)	-2.6e-05 (inactive)	0.00706 (inactive)	-21.3% (inactive)	-50.1% (inactive)
Cc1ccc(-c2noc(CN3C(C)CCCC3C)n2)cc1 (stereo not drawn)	483	2.1% (inactive)	-5.2% (inactive)	75.4	-26.4% (inactive)	101	-0.531 (inactive)	-1.6e-05 (inactive)	0.00754 (inactive)	2.73% (inactive)	0.396% (inactive)
CCOC(=O)Nc1cc(OC)c(OC)cc1Cc1nccc2cc(OC)c(OC)cc12	444	-1.8% (inactive)	-1.2% (inactive)	111	-20.1% (inactive)	173	-0.532 (inactive)	4.5e-06 (inactive)	0.00447 (inactive)	-7.98% (inactive)	5.89% (inactive)
O=C(CCCCCn1c(=S)[nH]c2cc3c(cc2c1=O)OCO3)N1CCN(Cc2ccccc2)CC1	494	3% (inactive)	-11.1% (inactive)	100	-25.7% (inactive)	113	-0.476 (inactive)	1.3e-05 (inactive)	0.00605 (inactive)	-5.45% (inactive)	15.2% (inactive)
Cc1ccccc1-n1c(=O)cc(N2CCN(C(=O)c3ccco3)CC2)[nH]c1=O	543	12.5% (inactive)	6.9% (inactive)	116	-8.4% (inactive)	99.7	-0.598 (inactive)	1.7e-05 (inactive)	0.00562 (inactive)	13.5% (inactive)	12.4% (inactive)
COc1ccc(NC(=O)CSc2c(C)nn(-c3nnc(C)c(=O)[nH]3)c2C)cc1	387	-4.5% (inactive)	-12.6% (inactive)	107	-170% (inactive)	134	-0.537 (inactive)	2e-05 (inactive)	0.00687 (inactive)	1.41% (inactive)	3.06% (inactive)
